L3MBTL1 block = inhibitors of human L3MBTL1; AlphaScreen L3MBTL1–H3K9me1 peptide binding; Potency, µM (titrated, usually from 57.1 µM), inactives show top-dose activity, negative = inhibition, usual class: inhibitors; hit rate 0.66% among 230,000; also: potency is read from the fitted curve at half-maximal effect; % is scaled to controls: 0 for no effect and ±100 for the full control effect; nearly all actives have a fitted effect of over 60% in size
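L3MBTL1 50 nM + b-AHA-H3(1-15)K9me1 75 nM, 30 min RT; compound added, 30 min RT; streptavidin donor/Ni-chelate acceptor beads 10 ug/mL each final, 30 min RT dark; AlphaScreen read.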
G9a inh = blocks human histone lysine methyltransferase G9a; Potency, µM (doses to about 102 µM), inactives show top-dose activity, negative = inhibition, usual class: inhibitors; AID 504332; G9a H3K9 monomethylation, AlphaScreen, 2 h; hit rate 8.8% among 350,000; Q96KQ7; also: potency is read from the fitted curve at half-maximal effect; % is scaled to controls: 0 for no effect and ±100 for the full control effect; nearly all actives have a fitted effect of over 75% in size
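Chemiluminescent proximity detection of H3K9 monomethylation, read after 10 min bead incubation in the dark. Reaction: 20 nM G9a, 500 nM biotin-H3K9 peptide, 20 uM SAM cofactor, 2 h, room temperature, following 15 min enzyme-compound preincubation.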
BAZ2B block = BAZ2B (human) inhibition; Q9UIF8; AlphaScreen BAZ2B-H3K14Ac peptide displacement; Potency, µM (series often up to 114 µM), for inactives: top-dose activity change, negative = inhibition, actives largely listed as inhibitors; hit rate 4.4% among 360,000; AID 504333; also: potency is read from the fitted curve at half-maximal effect; % is scaled to controls: 0 for no effect and ±100 for the full control effect; nearly all actives have a fitted effect of over 60% in size
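Multi-concentration screen (max 110 uM) measuring displacement of acetylated histone H3 peptide from BAZ2B by AlphaScreen, using 50 nM protein, 50 nM peptide and 10 ug/mL streptavidin donor plus Ni-chelate acceptor beads.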
HP1b binding inh = HP1-beta chromodomain-methylated histone interaction inhibition; hit rate 0.56% among 390,000; Potency, µM (highest dose often 114 µM), inactives show top-dose activity change, negative = inhibition, hits mostly inhibitors; AID 540317; AlphaScreen HP1-beta / biotin-H3K9me3 peptide binding; also: potency is read from the fitted curve at half-maximal effect; nearly all actives have a fitted effect of over 70% in size
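Compound inhibition of the preformed complex between 50 nM HP1-beta and 50 nM biotinylated H3K9me3 peptide was read by AlphaScreen. Buffer was PBS pH 7.4 with 0.01% Tween-20. Incubations ran 30 min at room temperature, with 10 ug/mL donor/acceptor beads.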
PI5P4Ka inh = PI5P4K alpha (human) kinase inhibition; P48426; max response, %; PI5P4Kalpha enzyme, ADP-Glo luminescence, 60 min; active compounds read low; hit rate 1.2% among 330,000; active = max response of -50% or lower; inconclusive = between -30% and -50%; inactive = -30% or higher; also: value at the top dose of about 77 µM; % is scaled to controls: 0 for no effect and ±100 for the full control effect
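Enzyme plus substrate dispensed, test compounds pinned in, then ATP (5 microM final) added. After 60 min at RT, ADP-Glo reagent 1 for 45 min and reagent 2 for 30 min preceded luminescence imaging.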
JMJD2A Tudor inh = blocks the human JMJD2A Tudor domain | AlphaScreen JMJD2A-Tudor / H3K4me3 peptide binding | AID 504339 | Potency, µM (top dose mostly 114 µM), inactives show at the highest dose activity change, negative = inhibition, actives largely listed as inhibitors | hit rate 4.4% among 390,000; also: potency is read from the fitted curve at half-maximal effect; % is scaled to controls: 0 for no effect and ±100 for the full control effect; nearly all actives have a fitted effect of over 50% in size
Target sequence (O75164 whole entry, looked up, the tested form may be a part): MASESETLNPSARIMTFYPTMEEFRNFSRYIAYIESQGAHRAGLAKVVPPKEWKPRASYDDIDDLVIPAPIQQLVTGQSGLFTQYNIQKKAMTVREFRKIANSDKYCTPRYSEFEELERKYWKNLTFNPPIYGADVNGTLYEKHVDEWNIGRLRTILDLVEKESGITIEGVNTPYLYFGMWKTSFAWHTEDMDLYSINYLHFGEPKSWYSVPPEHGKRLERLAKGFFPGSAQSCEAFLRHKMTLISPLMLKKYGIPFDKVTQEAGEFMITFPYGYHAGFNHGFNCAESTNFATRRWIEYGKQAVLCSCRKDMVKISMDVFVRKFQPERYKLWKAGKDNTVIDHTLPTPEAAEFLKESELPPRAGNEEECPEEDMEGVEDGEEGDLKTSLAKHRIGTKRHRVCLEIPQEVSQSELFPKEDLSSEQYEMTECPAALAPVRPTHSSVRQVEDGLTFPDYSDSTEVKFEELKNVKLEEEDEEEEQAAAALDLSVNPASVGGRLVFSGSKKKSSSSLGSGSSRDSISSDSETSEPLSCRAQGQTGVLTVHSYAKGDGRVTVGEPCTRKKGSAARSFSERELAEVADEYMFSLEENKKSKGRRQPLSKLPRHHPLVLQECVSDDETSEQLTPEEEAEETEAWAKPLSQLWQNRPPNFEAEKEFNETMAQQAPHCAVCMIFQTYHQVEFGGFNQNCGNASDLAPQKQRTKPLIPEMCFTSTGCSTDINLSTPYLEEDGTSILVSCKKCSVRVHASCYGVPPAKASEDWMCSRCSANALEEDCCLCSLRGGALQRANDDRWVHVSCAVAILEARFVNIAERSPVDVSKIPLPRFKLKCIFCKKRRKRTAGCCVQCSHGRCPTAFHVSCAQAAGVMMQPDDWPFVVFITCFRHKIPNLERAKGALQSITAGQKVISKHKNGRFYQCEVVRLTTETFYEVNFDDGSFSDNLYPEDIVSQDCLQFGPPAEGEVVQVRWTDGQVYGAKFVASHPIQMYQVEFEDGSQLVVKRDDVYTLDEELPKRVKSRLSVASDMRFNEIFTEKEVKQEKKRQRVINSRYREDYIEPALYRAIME
An asterisk follows results filed as active; ? = inconclusive; nt = not tested or not shown; [ ] = another dose, or the depositor's remark. The list is not random: actives were taken first. Their share in the collection is about 11%. Unless noted, calls follow the shape of the dose curve; as a rule, active = well fitted inhibition curve with a large enough effect; inconclusive = small, poorly fitted or top-dose-only effect; inactive = no such curve, though single readings can be large or run the other way.

SMILES	L3MBTL1 block	G9a inh	BAZ2B block	HP1b binding inh	PI5P4Ka inh	JMJD2A Tudor inh
CC(C)(O)C(=O)NNC(=S)Nc1cccc(C(F)(F)F)c1	1%	7.9µM*	-7%	29%	-3	-13%
Cc1ccc(C(=O)NC2(C(F)(F)F)N=C(c3ccccc3)N(C3CCCCC3)C2=O)cc1 (stereo unspecified)	nt	0%[59 µM]	-18%	1%	nt	-18%
Cc1ccc(C(CC(=O)Nc2ccc(F)c(Cl)c2)N2Cc3ccccc3C2=O)cc1 (stereo unspecified)	nt	7%[59 µM]	-1%	36%	nt	6%
Cc1noc(C)c1-c1ccc2ncnc(NCc3cccnc3)c2c1	nt	-28%[0.501 µM]	nt	nt	nt	nt
COC(=O)c1ccc(NC(=O)c2nc(-c3ccc(Cl)cc3)n3c2CCCCC3)cc1	nt	?	?	-1%	nt	-35%
CCOC(=O)C1=C(C)N=c2s/c(=C/c3cccc([N+](=O)[O-])c3O)c(=O)n2C1c1ccccc1 (stereo unspecified)	nt	2µM*	7.1µM*	14µM*	-55*	28µM*
CNC(=O)c1ccc(NC(=O)Cc2ccc(S(=O)(=O)N3CCOCC3)s2)cc1	-2%	45µM*	-17%	13%	-3	3%
CCCCN(C(=O)c1ccc(Br)o1)C1CCS(=O)(=O)C1 (stereo unspecified)	2%	50µM*	8%	38%	3	-4%
Nc1cc(C(=O)N/N=C/c2cccc([N+](=O)[O-])c2)n[nH]c1=O	nt	?	56µM*	81%	0	?
Cc1ccc(/C(O)=C2/C(=O)C(=O)OC2c2ccc(Cl)cc2)cc1 (stereo unspecified)	-3%	?	-29%[57.1 µM]	-8%	nt	79µM*
CCOc1ccc(NC(=O)COC(=O)CCCc2c[nH]c3ccccc23)cc1	-17%	?	63%[57.1 µM]	-1%	nt	?
COc1ccc(OC)c(CCNC(=O)c2c(C)oc3ncn(CC(C)C)c(=O)c23)c1	nt	-40%[59 µM]	-4%[57.1 µM]	14%	nt	-32%
O=[N+]([O-])C(/C=C(\Cl)[N+](=O)[O-])=C(N1CCCCC1)N1CCCCC1	nt	?	-18%	7%	5	-12%
Cc1ccc(S(=O)(=O)c2nc(-c3ccccc3F)oc2N2CC(C)OC(C)C2)cc1 (stereo unspecified)	nt	40µM*	?	11%	-5	-31%
CN1CCN(C(CNC(=O)C(=O)Nc2ccccc2C#N)c2ccc3c(c2)OCO3)CC1 (stereo unspecified)	nt	3%[59 µM]	4%	10%[57 µM]	nt	-12%
COc1ccccc1Nc1nn2c(=O)c3ccc(C(=O)NCc4cccnc4)cc3nc2s1	nt	5%[59 µM]	56µM*	nt	nt	nt
CCn1c2c(c3cc(Cl)ccc31)CCCC2=O	nt	86%	73%	140%	-1	70%
CC(C)(C)C1CCC(=NNc2ccc(S(N)(=O)=O)cc2[N+](=O)[O-])CC1 (stereo unspecified)	-12%	25µM*	?	-7%	-9	?
CCOc1ccc(NC(=O)Cn2ncc3c2-c2cc(C)ccc2OC3)cc1	nt	16%[59 µM]	4%	34%	nt	1%
CC(C)C(=O)N1c2nc(C(C)C)nn2C2(CCCCC2)[C@@H]2CCCC[C@@H]21	nt	2%[59 µM]	1%	34%	nt	-14%
CC(=O)Nc1ccc(NC(=O)CSC2=NCCS2)cc1	-3%	?	-1%	58%	5	3%
O=P(O)(O)CP(=O)(O)O	-10%	7.1µM*	50µM*	nt	nt	nt
O=C(COC(=O)c1cc([N+](=O)[O-])ccc1N1CCOCC1)Nc1ccc(Cl)cn1	nt	-15%	-33%	-9%	0	?
COc1ccccc1NC(=O)C12CCC(C)(C(=O)C1)C2(C)C (stereo unspecified)	2%	1%	-14%	-12%	-3	-15%
Brc1ccc(-c2csc(/N=C/N3CCOCC3)n2)cc1	-1%	50µM*	-39%	3%	16	-19%
SMILES	L3MBTL1 block	G9a inh	BAZ2B block	HP1b binding inh	PI5P4Ka inh	JMJD2A Tudor inh
CC(=O)N=c1sc2nc3ccccc3nc2n1N(C(C)=O)C(C)=O	nt	?	50µM*	?	nt	7.9µM*
O=C1/C(=C\c2ccc(-c3ccccc3[N+](=O)[O-])o2)C(c2ccccc2)=NN1c1ccccc1	-5%[11.4 µM]	4µM*	6.3µM*	7.9µM*	-8	5.6µM*
COc1cc(OC)cc(C(=O)NCCc2csc(-c3cccc(C)c3)n2)c1	nt	20%[59 µM]	3%	31%[57 µM]	nt	-1%
N#CC(Cc1ccc(O)c(O)c1)C(=O)N1CCc2ccccc21 (stereo unspecified)	nt	7.1µM*	nt	nt	nt	nt
CCOc1cccc2cc(C(N)=O)c(=N)oc12	4%	32µM*	-4%	28%[57 µM]	-3	-3%
CSc1nsc(SCC(=O)Nc2ccccc2C(N)=O)n1	nt	79µM*	-3%	13%	-13	-6%
O=C(Cn1cnc2onc(-c3ccc(F)cc3)c2c1=O)Nc1cccc(C(F)(F)F)c1	nt	-21%[59 µM]	13%[57.1 µM]	36%	nt	-6%
COc1ccc(-n2c(=O)c3c(c4cc(OC)ccc4n3C)n(Cc3ccc(F)cc3Cl)c2=O)cc1	nt	1%[59 µM]	-13%	10%	nt	-9%
COc1cccc(NC(=O)CN(CCc2ccccc2)S(=O)(=O)c2ccc(Cl)cc2)c1	nt	14µM*	?	-19%	nt	28µM*
CCOC(=O)C1CCN(C(=O)c2c(C)nn(-c3ccc(F)cc3)c2-n2cccc2)CC1	nt	?	-8%	5%	nt	-12%
CC(C)OCc1cc(CN2CCN(c3ccccc3)CC2)c(O)c2ncccc12	nt	-10%[59 µM]	8.9µM*	21%	nt	25µM*
Cn1c(=O)n(C)c2cc(/C=N/NC(N)=S)ccc21	0%	20µM*	-37%	-9%	-11	-10%[57.1 µM]
COc1ccc(/C=C2\SC(=O)N(CCNC(=O)Cc3coc4cc(C)ccc34)C2=O)cc1OC	-22%	10µM*	-38%	10%	-1	-28%
O=[N+]([O-])c1c(Nc2ccccn2)cc(Cl)c2nonc12	nt	0.71µM*	?	?	?	?
O=C(COC(=O)c1ccccc1)Nc1ncc([N+](=O)[O-])s1	3.5µM*	nt	nt	?	-74*	20µM*
Cc1ccc(OCC(=O)Nc2ccccc2C(=O)OCc2cc(=O)n3c(C)csc3n2)cc1	nt	4%[12.7 µM]	?	46%	nt	-13%
COc1ccc(-c2noc(N3CCN(c4cccc(Cl)c4)CC3)n2)cc1OC	nt	-21%[59 µM]	-12%	22%	nt	-9%
